“And” between values parts separate entries of the source, which are not always exact repeats. Equal entries are not always repeated. Hit rate of the full screen: of about 240,000 compounds, about 1,300 (0.54%) were called active. Roughly 1% stayed inconclusive and do not appear here. This is one part of a sample in which actives are shown more often than they occur. The call rests on the fitted dose curve; in most records, active means well fitted inhibition curve with a large enough effect; inconclusive means small, poorly fitted or top-dose-only effect; inactive means flat fitted curve, though single readings scatter. Where a structure was tested more than once in an assay, its records may differ in their call.
The compounds below were run against ATP-dependent DNA helicase Q1 (Homo sapiens) (UniProt P46063) (assay: qHTS Assay for Inhibitors of RecQ-Like Dna Helicase 1 (RECQ1)). Details: RECQ1 DNA unwinding, red fluorescence kinetic read; series mostly up to 57.3 µM; activity, negative = inhibition: at the top concentration.
ATP-dependent DNA helicase Q1 (Homo sapiens), sequence (P46063 whole entry, looked up): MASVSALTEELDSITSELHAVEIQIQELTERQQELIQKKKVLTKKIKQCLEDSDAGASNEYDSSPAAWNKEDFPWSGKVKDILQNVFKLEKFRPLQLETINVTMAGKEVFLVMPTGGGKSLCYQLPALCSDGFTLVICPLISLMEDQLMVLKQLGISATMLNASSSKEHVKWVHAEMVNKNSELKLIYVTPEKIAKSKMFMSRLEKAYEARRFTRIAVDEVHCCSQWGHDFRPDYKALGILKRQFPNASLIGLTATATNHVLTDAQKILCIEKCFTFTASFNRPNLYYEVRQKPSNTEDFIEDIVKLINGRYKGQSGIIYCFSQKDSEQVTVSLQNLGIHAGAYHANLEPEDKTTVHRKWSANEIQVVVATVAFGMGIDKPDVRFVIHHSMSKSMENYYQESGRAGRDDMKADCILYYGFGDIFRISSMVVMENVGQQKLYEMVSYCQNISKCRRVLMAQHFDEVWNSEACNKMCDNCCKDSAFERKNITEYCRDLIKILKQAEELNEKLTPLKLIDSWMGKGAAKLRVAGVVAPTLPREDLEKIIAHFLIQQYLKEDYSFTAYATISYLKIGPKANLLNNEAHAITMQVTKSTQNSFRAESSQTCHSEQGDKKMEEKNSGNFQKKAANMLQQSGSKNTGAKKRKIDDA
How it was run: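 50 nM RECQ1T1 preincubated 15 min with compound in Tris pH 8.0 buffer with MgCl2, DTT, Tween-20 and 2.5 ug/ml poly(dI-dC); started with 200 nM TAMRA/BHQ-2 forked duplex and 2 mM ATP. Unwinding read as fluorescence (525/598 nm), two reads 2 h apart.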
Further: nearly all actives have a fitted effect of over 30% in size.
Potency means the concentration at half of the fitted maximal effect.
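Wherever activity, negative = inhibition is given: plate controls were vehicle for no effect and no enzyme for full effect.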

Row | Compound | activity, negative = inhibition | Potency | outcome
1 | CC/C=C/C(=O)N1CC2(CC(c3cccc(NC(=O)CC)c3)=NO2)C[C@H]1C(N)=O (stereo partly specified) | – | – | inactive
2 | Cc1cccn2c(=O)c(/C=C3\SC(=S)N(CC(C)C)C3=O)c(NCCCOC(C)C)nc12 | 2.64% (inactive) | – | –
3 | C=CCNC(=S)NNC(=O)c1cc(Cl)ccc1OC | -9.23% (inactive) | – | –
4 | O=C(c1cc2c(s1)CCC2)N1CCN(c2ccccc2)CC1 | – | 11.2 µM (active) | –
5 | CC12CCC(C(=O)N(c3cccc(Cl)c3)C1=O)C2(C)C (stereo unspecified) | 3.9% (inactive) | – | –
6 | O=[N+]([O-])c1cccc(Nc2c3ccccc3nc3ccccc23)c1 | -1.8% (inactive) | – | –
7 | H-EHIPA-OH | -4.14% (inactive) | – | –
8 | CCC(C)(C)NC(=O)c1cc([N+](=O)[O-])ccc1N1CCCCC1 | -6.6% (inactive) | – | –
9 | O=C(CCCN1C(=O)/C(=C/c2ccco2)SC1=S)Nc1ccccc1 | -20% (inactive) | – | –
10 | CSc1ccccc1N1CCN(CCCCCC(=O)NC2CCCc3ccccc32)CC1 (stereo unspecified) | -8.54% (inactive) | – | –
11 | CCc1ccc2nc3sc(C(=O)Nc4nnc(CC)s4)c(N)c3cc2c1 | – | 31.6 µM (active) | –
12 | O=C(NCc1ccccc1)C1=C[C@H](C2CC2)C[C@H](OCc2ccc(CO)cc2)O1 | -0.989% (inactive) | – | –
13 | O=C(N/N=C/c1sc(N2CCCCC2)nc1-c1cccs1)c1cccnc1 | – | 10 µM (active) | –
14 | O=C(O)C1CC=CC2CCN(C3CCCCC3)C(=O)C21 (stereo unspecified) | – | – | inactive
15 | S=c1[nH]c2ccccc2c2ccccc12 | -10.8% (inactive) | – | –
16 | NC(=O)COC(=O)/C=C/c1ccc2ccccc2n1 | – | – | inactive
17 | Cc1cc(N(C)C)nc(Cl)n1 | -18.3% (inactive) | – | –
18 | CCOc1ccccc1/C=c1\sc2nc(-c3ccco3)nn2c1=O | -5.09% (inactive) | – | –
19 | N#C/C(=C\c1ccc(O)c(O)c1)C(N)=O | – | – | inactive
20 | COc1ccc(C(CCN2CCOCC2)c2c(OC)cc(OC)c3c2OC(=O)CC3c2ccc(OC)cc2)cc1 (stereo unspecified) | -5.93% (inactive) | – | –
21 | NCCCCC(N)C(=O)O (stereo unspecified) | -3.84% (inactive) | – | –
22 | Cn1c2ccccc2c(=O)c2c(O)cccc21 | – | – | inactive
23 | CN(C(=O)COC(=O)c1cc(-c2ccco2)nc2ccccc12)C1CCS(=O)(=O)C1 (stereo unspecified) | – | 14.1 µM (active) | –
24 | COCCNC(=O)Nc1ccc2nc(-c3ccco3)c(-c3ccco3)nc2c1 | – | 8.91 µM (active) | –

Row | Compound | activity, negative = inhibition | Potency | outcome
25 | COc1ccc(NC(=O)Cn2c(=O)n(Cc3ccco3)c(=O)c3ccccc32)cc1 | – | – | inactive
26 | Oc1ccc(-c2c(-c3ccccc3)nn3c(C(F)(F)F)cc(C(F)(F)F)nc23)cc1 | 8.87% (inactive) | – | –
27 | Cc1ccc(-n2nc3c(c2NC(=O)c2ccc4c(c2)OCO4)CSC3)c(C)c1 | 0.297% (inactive) | – | –
28 | CCCN1CCC(=O)N(C(CSc2ccc(C)cc2)Cc2ccccc2)CC1 (stereo unspecified) | -7.14% (inactive) | – | –
29 | C/C(=N\NC(=S)NCc1ccccc1)c1ccc(Cl)cc1 | – | 31.6 µM (active) | –
30 | O=C(CSC1=Nc2ccccc2C2=NC(CC(=O)NCc3ccco3)C(=O)N12)NCc1ccco1 (stereo unspecified) | 9.12% (inactive) | – | –
31 | CCOC(=O)CC1C(=O)NCCN1C(=O)COc1ccc(Br)cc1C (stereo unspecified) | -8.2% (inactive) | – | –
32 | c1ccc(CSc2nnc(-c3ccco3)c(-c3ccco3)n2)cc1 | – | 11.2 µM (active) | –
33 | Fc1ccc(Cl)cc1-c1nc(Nc2ccncc2)c2nccnc2n1 | – | – | inactive
34 | CC(C)(C)N(Cc1ccccc1)C(=O)COC(=O)CCc1c[nH]c2ccccc12 | -1.03% (inactive) | – | –
35 | Cc1cc(=O)[nH]c(=S)[nH]1 | – | – | inactive
36 | CCOCCOC(=O)C(C)Oc1ccc(Oc2ncc(C(F)(F)F)cc2Cl)cc1 (stereo unspecified) | -19.4% (inactive) | – | –
37 | COc1cccc(C(=O)Nc2c3c(nn2-c2cccc(C)c2C)CS(=O)(=O)C3)c1OC | -0.603% (inactive) | – | –
38 | O=C(NN1C(=O)C2C(C1=O)C1C=CC2C12CC2)c1ccccc1Cl (stereo unspecified) | -3.11% (inactive) | – | –
39 | Cc1cccc(NC(=O)CN2C(=O)c3ccccc3C2=O)c1C | – | – | inactive
40 | CCC(C)NC(=O)CSC1=Nc2ccccc2C2=NC(CCC(=O)NCc3ccco3)C(=O)N12 (stereo unspecified) | -4.68% (inactive) | – | –
41 | CCCn1c(C(O)c2ccc(OCC)cc2)nc2ccccc21 (stereo unspecified) | -5.82% (inactive) | – | –
42 | Cc1sc2nc(CSCC(=O)Nc3c(Cl)cccc3Cl)[nH]c(=O)c2c1C | -7.69% (inactive) | – | –
43 | CCOC(=O)C(C)Sc1nnc(CSc2nc3nc(C)cc(C)n3n2)o1 (stereo unspecified) | -0.989% (inactive) | – | –
44 | CC[C@H](C)[C@H](NC(=O)[C@H](CCCNC(=N)N)NC(=O)[C@H](CCCNC(=N)N)NC(=O)[C@H](CC(C)C)NC(=O)[C@H](Cc1ccccc1)NC(=O)CNC(=O)CNC(=O)[C@@H](N)Cc1ccc(O)cc1)C(=O)N[C@@H](CCCNC(=N)N)C(=O)N1CCC[C@H]1C(=O)N[C@@H](CCCCN)C(=O)N[C@@H](CC(C)C)C(=O)N[C@@H](CCCCN)C(=O)N[C@@H](Cc1c[nH]c2ccccc12)C(=O)N[C@@H](CC(=O)O)C(=O)N[C@@H](CC(N)=O)C(=O)N[C@@H](CCC(N)=O)C(=O)O | -6.92% (inactive) | – | –
45 | CCCCCC(O)c1cccc(OCc2ccc3ccccc3n2)c1 (stereo unspecified) | – | inactive and 28.2 µM (active) | –
46 | CN(c1ccccc1)c1ccc(/C=c2\s/c(=C(/C#N)C(=O)C(C)(C)C)n(Cc3ccco3)c2=O)cc1 | – | 17.8 µM (active) | –
47 | O=C(NCc1ccccn1)c1cc(-c2ccccc2Cl)on1 | -5.28% (inactive) | – | –
48 | Cc1ccc(-c2nc(SCC(=O)Nc3ccccc3OC(F)F)c3c(C)c(C(=O)O)sc3n2)cc1 | – | 25.1 µM (active) | –

Row | Compound | activity, negative = inhibition | Potency | outcome
49 | Cc1ccc(Nc2c3c(nc4ccccc24)CCC3)cc1 | -5.59% (inactive) | – | –
50 | O=C1OCCN1C(=O)[C@H]1[C@H](c2ccccc2)C(c2ccc(F)cc2)=NN1c1ccccc1 | – | inactive | –
51 | O=c1c(O)c(Br)ccc2c(Br)c(O)c(O)c(O)c12 | – | 3.16 µM (active) | –
52 | Cc1ccc(NC(=O)CSc2nnc(CNC(=O)c3ccccc3F)o2)cc1 | -3.3% (inactive) | – | –
53 | CN(C)S(=O)(=O)Oc1ccccc1C(=O)Nc1ccccc1Cl | 2.71% (inactive) | – | –
54 | CNc1nnc(-c2ccco2)s1 | – | – | inactive
55 | CC[C@H](C)[C@H](NC(=O)[C@H](Cc1ccc(O)cc1)NC(=O)[C@@H](NC(=O)[C@H](CCCN=C(N)N)NC(=O)[C@@H](N)CC(=O)O)C(C)C)C(=O)N[C@@H](Cc1cnc[nH]1)C(=O)N1CCC[C@H]1C(=O)N[C@@H](Cc1ccccc1)C(=O)O | 14.2% (inactive) | – | –
56 | Cc1ccc(NC(=O)CSc2nc(CSc3ccc(C)cc3)cc(=O)[nH]2)cc1 | 34.7% (inactive) | – | –
57 | COc1ccc(NC(=O)Nc2ccc3nsnc3c2)cc1 | -33.9% (inactive) | – | –
58 | CO[C@@]12[C@@H](COC(N)=O)C3=C(C(=O)C(C)=C(N)C3=O)N1C[C@@H]1N[C@@H]12 | – | – | inactive
59 | O=c1[nH]c(=O)c2nc3ccccc3nc2[nH]1 | – | – | inactive
60 | CC(C)C(=O)N1CCC2(CC1)Oc1ccc(F)cc1C(=O)C21CC(c2ccccc2)=NO1 (stereo unspecified) | – | – | inactive
61 | Cc1ccc(S(=O)(=O)N2CCC(=O)N([C@H](COCc3ccccc3)Cc3ccccc3)CC2)cc1 | -4.94% (inactive) | – | –
62 | COc1ccc(C2/C=C\CN(Cc3ccco3)C(C)C(=O)N2Cc2ccc(F)cc2)cc1 (stereo unspecified) | -12.4% (inactive) | – | –
63 | CCOC(=O)Cn1c(=O)sc2cccc(Cl)c21 | 5.27% (inactive) | – | –
64 | O=P(O)(O)C(O)c1ccc2ccccc2c1 (stereo unspecified) | -4.2% (inactive) | – | –
65 | O=C(COC(=O)CCC(=O)c1cccs1)NCc1ccco1 | – | 7.94 µM (active) | –
66 | COc1ccc(Cl)cc1C(=O)NNC(=S)NC1CCCC1 | 21.4% (inactive) | – | –
67 | c1ccc(CN2CCC(N=C3NN=C(c4ccc5c(c4)OCCO5)CS3)CC2)cc1 | -3.29% (inactive) | – | –
68 | COC(=O)CCc1ccccc1S(=O)(=O)N(CCC(=O)OC)Cc1ccccc1 | -5.73% (inactive) | – | –
69 | CCOc1ccc(NC(=O)CCC(=O)N/N=C/c2ccc([N+](=O)[O-])s2)cc1 | – | – | inactive
70 | COc1ccc(OCC(=O)Nc2nnc(-c3ccco3)s2)cc1 | – | 31.6 µM (active) | –
71 | C[C@@H]1O[C@@H](OC[C@H]2O[C@@H](Oc3cc(O)c4c(c3)O[C@H](c3ccc(O)c(O)c3)CC4=O)[C@H](O)[C@@H](O)[C@@H]2O)[C@H](O)[C@H](O)[C@H]1O | -12.6% (inactive) | – | –

— PubChem BioAssay AID2549 (National Center for Advancing Translational Sciences (NCATS), 2010)
